# Test results as given in publication PMC11062922 (Nature Chemical Biology, 2023).
# Like-named read-outs stand apart in the source and are kept apart here.
# How the values were obtained:
# [1] = system: GAK; set-up: species or system human, MV4-11 + K-562 + COLO205 + SK-N-BE2 + OVCAR-8; conditions: read-out: apparent Kd, n = 1
# [2] = system: PKN3; set-up: species or system human, MV4-11 + K-562 + COLO205 + SK-N-BE2 + OVCAR-8; conditions: read-out: apparent Kd, n = 1;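 as to IC50: NanoBRET target engagement in HEK293T cells transiently expressing full-length PKN3 with C-terminal NanoLuc, displacement of fluorescent tracer K5 (500 nM), BRET read after 2 h equilibration at 37 °C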
# [3] = system: PKN3; conditions: hek293t cells;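 as to IC50: NanoBRET target engagement in HEK293T cells transiently expressing full-length PKN3 with C-terminal NanoLuc, displacement of fluorescent tracer K5 (500 nM), BRET read after 2 h equilibration at 37 °C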
# [4] = system: GSK3A; set-up: species or system human, MV4-11 + K-562 + COLO205 + SK-N-BE2 + OVCAR-8; conditions: read-out: apparent Kd; compound concentrations:100 nM and 1000 nM (sheet 'Samples'); n = 1
# [5] = system: GSK3B; set-up: species or system human, MV4-11 + K-562 + COLO205 + SK-N-BE2 + OVCAR-8; conditions: read-out: apparent Kd; compound concentrations:100 nM and 1000 nM (sheet 'Samples'); n = 1
# [6] = system: PAK4; set-up: species or system human, MV4-11 + K-562 + COLO205 + SK-N-BE2 + OVCAR-8; conditions: read-out: apparent Kd; compound concentrations:100 nM and 1000 nM (sheet 'Samples'); n = 1
# [7] = system: PKN1; set-up: species or system human, MV4-11 + K-562 + COLO205 + SK-N-BE2 + OVCAR-8; conditions: read-out: apparent Kd; compound concentrations:100 nM and 1000 nM (sheet 'Samples'); n = 1
# [8] = system: AAK1; set-up: species or system human, MV4-11 + K-562 + COLO205 + SK-N-BE2 + OVCAR-8; conditions: read-out: apparent Kd; compound concentrations:100 nM and 1000 nM (sheet 'Samples'); n = 1
# [9] = system: BMP2K; set-up: species or system human, MV4-11 + K-562 + COLO205 + SK-N-BE2 + OVCAR-8; conditions: read-out: apparent Kd; compound concentrations:100 nM and 1000 nM (sheet 'Samples'); n = 1
# [10] = system: CLK1; set-up: species or system human, MV4-11 + K-562 + COLO205 + SK-N-BE2 + OVCAR-8; conditions: read-out: apparent Kd; compound concentrations:100 nM and 1000 nM (sheet 'Samples'); n = 1
# [11] = system: CSNK2A1;CSNK2A3; set-up: species or system human, MV4-11 + K-562 + COLO205 + SK-N-BE2 + OVCAR-8; conditions: read-out: apparent Kd; compound concentrations:100 nM and 1000 nM (sheet 'Samples'); n = 1
# [12] = system: CSNK2A2; set-up: species or system human, MV4-11 + K-562 + COLO205 + SK-N-BE2 + OVCAR-8; conditions: read-out: apparent Kd; compound concentrations:100 nM and 1000 nM (sheet 'Samples'); n = 1
# [13] = system: FLT4; set-up: species or system human, MV4-11 + K-562 + COLO205 + SK-N-BE2 + OVCAR-8; conditions: read-out: apparent Kd; compound concentrations:100 nM and 1000 nM (sheet 'Samples'); n = 1
# [14] = system: NUAK1; set-up: species or system human, MV4-11 + K-562 + COLO205 + SK-N-BE2 + OVCAR-8; conditions: read-out: apparent Kd; compound concentrations:100 nM and 1000 nM (sheet 'Samples'); n = 1
# [15] = system: PRKAG1; set-up: species or system human, MV4-11 + K-562 + COLO205 + SK-N-BE2 + OVCAR-8; conditions: read-out: apparent Kd; compound concentrations:100 nM and 1000 nM (sheet 'Samples'); n = 1
# [16] = molecular target: Q6ZSR9 (human, UniProt Q6ZSR9); set-up: species or system MV4-11 + K-562 + COLO205 + SK-N-BE2 + OVCAR-8; conditions: read-out: apparent Kd; compound concentrations:100 nM and 1000 nM (sheet 'Samples'); n = 1
# Sequence of Q6ZSR9 (Q6ZSR9 whole entry, looked up): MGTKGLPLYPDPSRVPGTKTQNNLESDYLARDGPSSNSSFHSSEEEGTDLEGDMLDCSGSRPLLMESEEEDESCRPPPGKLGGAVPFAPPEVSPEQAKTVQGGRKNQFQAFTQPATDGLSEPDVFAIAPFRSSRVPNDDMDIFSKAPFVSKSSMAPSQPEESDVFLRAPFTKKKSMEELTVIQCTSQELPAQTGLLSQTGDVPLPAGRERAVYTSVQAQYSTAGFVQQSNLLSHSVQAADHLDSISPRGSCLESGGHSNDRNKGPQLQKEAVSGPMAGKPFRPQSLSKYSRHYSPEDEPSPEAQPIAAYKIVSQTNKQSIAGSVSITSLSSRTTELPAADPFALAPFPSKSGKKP
# [17] = system: RET; set-up: species or system human, MV4-11 + K-562 + COLO205 + SK-N-BE2 + OVCAR-8; conditions: read-out: apparent Kd, n = 1
# [18] = system: SIK2; set-up: species or system human, MV4-11 + K-562 + COLO205 + SK-N-BE2 + OVCAR-8; conditions: read-out: apparent Kd; compound concentrations:100 nM and 1000 nM (sheet 'Samples'); n = 1
# [19] = compound concentrations:100 nM and 1000 nM (sheet 'Samples')
smiles,measurement,setting,value
COc1cccc2c(-c3ccncc3)c(-c3ccc(F)cc3)nn12 [GW468513X],potency estimated from few doses,"[1]; compound concentrations: 100 nM and 1000 nM (sheet 'Samples'), CATDS: 4.7773336245273197E-2",0.615 µM
same,potency estimated from few doses,"[2]; compound concentrations: 100 nM and 1000 nM (sheet 'Samples'), CATDS: 5.3563953975551901E-2",0.427 µM
same,IC50,"[3]; read-out: Average, SD, n = 3",0.91 µM
same,IC50,[3]; read-out: Rep 1,2.1 µM
same,IC50,[3]; read-out: Rep 2,0.552 µM
same,IC50,[3]; read-out: Rep 4,0.0739 µM
Cl.ON=C1CCc2cc(-c3nc(C4CCNCC4)[nH]c3-c3ccncc3)ccc21 [SB-614067-R],potency estimated from few doses,[2]; [19],0.125 µM
same,IC50,"[3]; read-out: Average, SD, n = 4",22.9 µM
same,IC50,[3]; read-out: Rep 1,19.1 µM
same,IC50,[3]; read-out: Rep 2,20.6 µM
same,IC50,[3]; read-out: Rep 3,50.1 µM
same,IC50,[3]; read-out: Rep 4,1.84 µM
CCn1c(-c2nonc2N)nc2c(C#CC(C)(C)O)nc(OCCN)cc21.CCn1c(-c2nonc2N)nc2c(C#CC(C)(C)O)nc(OCCN)cc21.Cl.Cl [GSK902056A],potency estimated from few doses,[4],0.113 µM
same,potency estimated from few doses,[5],0.136 µM
same,potency estimated from few doses,[6],0.677 µM
same,potency estimated from few doses,[7],0.085 µM
same,IC50,"[3]; read-out: Average, SD, n = 4",0.0992 µM
same,IC50,[3]; read-out: Rep 1,0.234 µM
same,IC50,[3]; read-out: Rep 2,0.0565 µM
same,IC50,[3]; read-out: Rep 3,0.027 µM
same,IC50,[3]; read-out: Rep 4,0.0792 µM
Cc1cccc(Nc2nc(N[C@H]3CCCC[C@H]3N)ncc2C(N)=O)c1.Cl [GSK986310C],potency estimated from few doses,[6],0.322 µM
Cc1ccc2c(-c3ccncc3)c(-c3ccc(F)cc3)nn2c1.Cl [GW461484A],potency estimated from few doses,[8],0.767 µM
same,potency estimated from few doses,[9],1.9 µM
same,potency estimated from few doses,[10],0.548 µM
same,potency estimated from few doses,[11],1.55 µM
same,potency estimated from few doses,[12],2.22 µM
same,potency estimated from few doses,[13],1.32 µM
same,potency estimated from few doses,[1]; [19],0.319 µM
same,potency estimated from few doses,[4],0.434 µM
same,potency estimated from few doses,[5],0.493 µM
same,potency estimated from few doses,[14],1.59 µM
same,potency estimated from few doses,[6],0.888 µM
same,potency estimated from few doses,[7],2.01 µM
same,potency estimated from few doses,[2]; [19],1.39 µM
same,potency estimated from few doses,[15],0.56 µM
same,potency estimated from few doses,[16],0.942 µM
same,potency estimated from few doses,[17]; [19],0.683 µM
same,potency estimated from few doses,[18],0.696 µM
CCn1c(-c2nonc2N)nc2c(-c3ccccc3)ncc(OCCCN)c21.CCn1c(-c2nonc2N)nc2c(-c3ccccc3)ncc(OCCCN)c21.O=C(O)C(F)(F)F.O=C(O)C(F)(F)F [GSK260205A],potency estimated from few doses,"[1]; compound concentrations: 100 nM and 1000 nM (sheet 'Samples'), CATDS: 2.96050281932086E-2",1.38 µM
same,potency estimated from few doses,"[2]; compound concentrations: 100 nM and 1000 nM (sheet 'Samples'), CATDS: 0.85080270266883096",0.0011 µM
same,potency estimated from few doses,"[17]; compound concentrations: 100 nM and 1000 nM (sheet 'Samples'), CATDS: 8.7615337764420001E-2",0.0997 µM
same,IC50,"[3]; read-out: Average, SD, n = 4",0.0223 µM
same,IC50,[3]; read-out: Rep 1,0.0736 µM
same,IC50,[3]; read-out: Rep 2,0.00619 µM
same,IC50,[3]; read-out: Rep 3,0.00622 µM
same,IC50,[3]; read-out: Rep 4,0.00337 µM
